Measured values taken from PubChem BioAssay AID1159580 (chemical genetic matrix, 2015).
Several values for one entry are separate records, joined by “and”; a condition that tells them apart may be missing. Equal entries are not always repeated. About 2,000 (36%) of roughly 5,500 compounds were called active. Roughly 18% stayed inconclusive and do not appear here. Rule as the data show it: active = normalized growth mostly below about 0.91 (no sharp cut-off); inconclusive = no clear call, values can overlap the other calls; inactive = mostly above about 0.92. Some of the results follow.

Test: chemical genetic growth profiling, strain panel (AID 1159580);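 also: tested at 20 µM; growth read once vehicle control cultures reached saturation at 30 °C; 1 = growth at the plate median or of vehicle wells; lower values mean less growth of the strain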
Settings: growth OD

Measured: normalized growth

Cc1cccc(C)c1NC1=NCCCS1
inactive: S. cerevisiae deletion strains, locus YJR075W, strain HOC1, stronger effect = lower value 1.03 | S. cerevisiae deletion strains, locus YKL009W, strain mrt4, stronger effect = lower value 0.968 | S. cerevisiae deletion strains, locus YKL068W, stronger effect = lower value 0.977 | S. cerevisiae deletion strains, locus YKL085W, strain MDH1 (second series), stronger effect = lower value 0.976 | S. cerevisiae deletion strains, locus YKL085W, strain MDH1, stronger effect = lower value 0.976 | S. cerevisiae deletion strains, locus YKL160W, strain elf1, stronger effect = lower value 1 | S. cerevisiae deletion strains, locus YKL190W, strain CNB1, stronger effect = lower value 1.01 | S. cerevisiae deletion strains, locus YKR001C, strain vps1, stronger effect = lower value 1 | S. cerevisiae deletion strains, locus YKR026C, strain gcn3, stronger effect = lower value 1 | S. cerevisiae deletion strains, locus YKR091W, strain srl3, stronger effect = lower value 1.01 | S. cerevisiae deletion strains, locus YLL001W, strain dnm1, stronger effect = lower value 0.959 | S. cerevisiae deletion strains, locus YLL026W, stronger effect = lower value 1 | S. cerevisiae deletion strains, locus YLL041C, strain sdh2, stronger effect = lower value 1.02 | S. cerevisiae deletion strains, locus YLR027C, strain aat2, stronger effect = lower value 1.01 | S. cerevisiae deletion strains, locus YLR039C, strain RIC1, stronger effect = lower value 0.997 | S. cerevisiae deletion strains, locus YLR058C, strain SHM2, stronger effect = lower value 0.996 | S. cerevisiae deletion strains, locus YLR102C, strain apc9, stronger effect = lower value 0.989 | S. cerevisiae deletion strains, locus YLR113W, strain HOG1, stronger effect = lower value 1.04 | S. cerevisiae deletion strains, locus YLR221C, strain rsa3, stronger effect = lower value 0.994 | S. cerevisiae deletion strains, locus YLR258W, strain gsy2, stronger effect = lower value 0.995 | S. cerevisiae deletion strains, locus YLR262C, strain YPT6 (second series), stronger effect = lower value 1.03 | S. cerevisiae deletion strains, locus YLR262C, strain YPT6, stronger effect = lower value 0.985 | S. cerevisiae deletion strains, locus YLR268W, strain sec22, stronger effect = lower value 0.978 | S. cerevisiae deletion strains, locus YLR320W, strain mms22, stronger effect = lower value 0.994 | S. cerevisiae deletion strains, locus YLR330W, strain CHS5, stronger effect = lower value 0.991 | S. cerevisiae deletion strains, locus YLR342W, strain FKS1 (second series), stronger effect = lower value 0.981 | S. cerevisiae deletion strains, locus YLR342W, strain FKS1, stronger effect = lower value 0.998 | S. cerevisiae deletion strains, locus YLR357W, strain rsc2, stronger effect = lower value 0.999 | S. cerevisiae deletion strains, locus YLR370C, strain arc18, stronger effect = lower value 1.03 | S. cerevisiae deletion strains, locus YLR371W, strain rom2, stronger effect = lower value 0.986 | S. cerevisiae deletion strains, locus YLR384C, strain iki3, stronger effect = lower value 0.993 | S. cerevisiae deletion strains, locus YLR418C, strain cdc73, stronger effect = lower value 0.986 | S. cerevisiae deletion strains, locus YML016C, strain PPZ1, stronger effect = lower value 0.998 | S. cerevisiae deletion strains, locus YML032C, strain rad52, stronger effect = lower value 0.998 | S. cerevisiae deletion strains, locus YML120C, strain ndi1, stronger effect = lower value 1.01 | S. cerevisiae deletion strains, locus YML124C, strain tub3, stronger effect = lower value 0.996 | S. cerevisiae deletion strains, locus YMR058W, strain fet3, stronger effect = lower value 1.02 | S. cerevisiae deletion strains, locus YMR078C, strain ctf18, stronger effect = lower value 0.98 | S. cerevisiae deletion strains, locus YMR125W, strain sto1, stronger effect = lower value 0.986 | S. cerevisiae deletion strains, locus YMR129W, stronger effect = lower value 1 | S. cerevisiae deletion strains, locus YMR205C, strain PFK2, stronger effect = lower value 1.01 | S. cerevisiae deletion strains, locus YMR223W, strain ubp8, stronger effect = lower value 0.969 | S. cerevisiae deletion strains, locus YMR231W, strain pep5, stronger effect = lower value 1 | S. cerevisiae deletion strains, locus YMR307W, strain GAS1, stronger effect = lower value 0.988 and 1 | S. cerevisiae deletion strains, locus YNL067W, strain RPL9B, stronger effect = lower value 1.04 | S. cerevisiae deletion strains, locus YNL071W, strain lat1, stronger effect = lower value 1.01 | S. cerevisiae deletion strains, locus YNL128W, strain TEP1, stronger effect = lower value 0.991 | S. cerevisiae deletion strains, locus YNL153C, strain GIM3, stronger effect = lower value 1.06 and 0.996 | S. cerevisiae deletion strains, locus YNL175C, strain NOP13, stronger effect = lower value 0.988 | S. cerevisiae deletion strains, locus YNL183C, strain NPR1, stronger effect = lower value 0.96 | S. cerevisiae deletion strains, locus YNL197C, strain WHI3, stronger effect = lower value 1.01 | S. cerevisiae deletion strains, locus YNL209W, strain ssb2, stronger effect = lower value 1.01 | S. cerevisiae deletion strains, locus YNL224C, strain SQS1, stronger effect = lower value 1 | S. cerevisiae deletion strains, locus YNL233W, strain BNI4, stronger effect = lower value 1.04 | S. cerevisiae deletion strains, locus YNL248C, strain rpa49, stronger effect = lower value 0.997 | S. cerevisiae deletion strains, locus YNL250W, strain rad50, stronger effect = lower value 0.926 | S. cerevisiae deletion strains, locus YNL271C, strain bni1, stronger effect = lower value 0.985 | S. cerevisiae deletion strains, locus YNL298W, strain CLA4, stronger effect = lower value 0.98 | S. cerevisiae deletion strains, locus YNL307C, strain MCK1, stronger effect = lower value 0.983 | S. cerevisiae deletion strains, locus YNL322C, strain KRE1 (second series), stronger effect = lower value 1.01 | S. cerevisiae deletion strains, locus YNL322C, strain KRE1, stronger effect = lower value 1.01 | S. cerevisiae deletion strains, locus YNR049C, strain mso1, stronger effect = lower value 0.999 | S. cerevisiae deletion strains, locus YNR052C, strain pop2, stronger effect = lower value 0.974 | S. cerevisiae deletion strains, locus YOL006C, strain TOP1, stronger effect = lower value 1.08 | S. cerevisiae deletion strains, locus YOL012C, strain htz1 1.34 | S. cerevisiae deletion strains, locus YOL147C, strain pex11, stronger effect = lower value 0.984 | S. cerevisiae deletion strains, locus YOR001W, strain rrp6, stronger effect = lower value 1.02 | S. cerevisiae deletion strains, locus YOR061W, strain CKA2, stronger effect = lower value 1 | S. cerevisiae deletion strains, locus YOR069W, strain VPS5, stronger effect = lower value 0.99 | S. cerevisiae deletion strains, locus YOR070C, strain gyp1, stronger effect = lower value 1.01 | S. cerevisiae deletion strains, locus YOR080W, strain dia2, stronger effect = lower value 0.999 | S. cerevisiae deletion strains, locus YOR083W, strain WHI5 (second series), stronger effect = lower value 0.998 | S. cerevisiae deletion strains, locus YOR083W, strain WHI5, stronger effect = lower value 1 | S. cerevisiae deletion strains, locus YOR106W, strain vam3, stronger effect = lower value 1.04 | S. cerevisiae deletion strains, locus YOR136W, strain idh2, stronger effect = lower value 0.995 | S. cerevisiae deletion strains, locus YOR144C, strain elg1, stronger effect = lower value 0.994 | S. cerevisiae deletion strains, locus YOR184W, strain ser1, stronger effect = lower value 0.976 | S. cerevisiae deletion strains, locus YOR231W, strain MKK1, stronger effect = lower value 1.02 | S. cerevisiae deletion strains, locus YOR265W, strain rbl2, stronger effect = lower value 1.01 | S. cerevisiae deletion strains, locus YOR270C, strain vph1, stronger effect = lower value 1.03 | S. cerevisiae deletion strains, locus YOR290C, strain snf2, stronger effect = lower value 1.01 | S. cerevisiae deletion strains, locus YOR316C, strain cot1, stronger effect = lower value 0.99 | S. cerevisiae deletion strains, locus YPL051W, strain arl3, stronger effect = lower value 0.999 | S. cerevisiae deletion strains, locus YPL055C, strain LGE1, stronger effect = lower value 1.1 | S. cerevisiae deletion strains, locus YPL078C, strain atp4, stronger effect = lower value 1.02 | S. cerevisiae deletion strains, locus YPL106C, strain sse1, stronger effect = lower value 1.01 | S. cerevisiae deletion strains, locus YPL240C, strain hsp82, stronger effect = lower value 0.999 | S. cerevisiae deletion strains, locus YPL241C, strain CIN2, stronger effect = lower value 1.01 | S. cerevisiae deletion strains, locus YPL256C, strain CLN2, stronger effect = lower value 1.04 | S. cerevisiae deletion strains, locus YPR119W, strain clb2, stronger effect = lower value 0.985 | S. cerevisiae deletion strains, locus YPR141C, strain kar3, stronger effect = lower value 0.982 | S. cerevisiae deletion strains, locus YPR163C, strain tif3, stronger effect = lower value 0.979 | S. cerevisiae deletion strains, locus YPR167C, strain met16, stronger effect = lower value 0.992 | S. cerevisiae deletion strains, strain wtn01, stronger effect = lower value 0.973 | S. cerevisiae strains, strain wild type, stronger effect = lower value 1
